# Compound activity from PubChem BioAssay.
# This excerpt belongs to a sample that is enriched for hits.
# ER stress surv: ER stress cell death inhibition; CSM14.1 thapsigargin ER stress survival, ATP luminescence; relative survival (cellular ATP), % at 15 µg/mL (by protocol); actives 0.33% (n = 48,000);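 active = survival measured by cellular ATP above 50% at 15 µg/ml in the first screen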;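 note: cell death triggered by about 15 µM thapsigargin; ATP read 24 h after thapsigargin was added; plate controls were thapsigargin with DMSO for no effect and DMSO without thapsigargin for full effect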
# The depositor's hits bear a star.
SMILES,ER stress surv
COC(C(=O)Nc1ccc(Br)cc1C(=O)c1ccccc1Cl)c1ccccc1 (stereo not given),11
C=CCN1C(=O)/C(=C\c2ccc(-c3cccc(Cl)c3Cl)o2)C(=O)NC1=S,17
CCN(CC)S(=O)(=O)c1ccc(C(=O)Nc2ccc([N+](=O)[O-])cc2C(=O)c2ccccc2)cc1,2
COC(C(=O)Nc1ccc(Br)cc1C(=O)c1ccccc1)c1ccccc1 (stereo not given),72*
O=Cc1cn(Cc2cccc3ccccc23)c2ccccc12,3
